Target: Metabotropic glutamate receptor 8 (Rattus norvegicus) (UniProt P70579)
Assay: mGlu8 glutamate curve leftward shift by modulators, SAR follow-up, mechanism study for mGlu8/mGlu7 PAM project, cell-based, rat receptor, Ga15, calcium, 10 µM (AID 743427)
Conditions: rat mGlu8/Ga15, Fluo-4 calcium, glutamate CRC; glutamate CRC left shift; at 10 µM; stronger effect = higher value

## COC(=O)c1ccc(-n2c(C)cc(C(=O)CSc3ccc(NC(C)=O)cc3)c2C)cc1
  fold shift: 4.77

Reference: PubChem BioAssay AID743427 (Vanderbilt Specialized Chemistry Center, 2014)
